These results are taken from PubChem BioAssay.

Activity calls are given as the source filed them. Unless noted, no rule for the calls is given here.

Assay [1] is described as follows: anti-His antibody binders, primary screen, artefact control for SMM control protein annotation, biochemical, small-molecule microarray, 635 nm fluorescence (AID 1128).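 Also: score merges feature fluorescence with signal-to-noise for each printed compound spot.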 Particulars: anti-His Alexa647 antibody binding, higher = more signal.
The test system of assay [2] is Human papillomavirus type 1a E7 protein (residues 1-88). Nature of the assay: HPV1a E7 small-molecule binders, primary screen, biochemical, small-molecule microarray, residues 1-88, 635 nm (AID 1129). To be noted: small-molecule microarray binding, fluorescence 635 nm; higher = more signal.
Assay [3] deals with Focal adhesion kinase 1 (Homo sapiens) (UniProt Q05397). Nature of the assay: small-molecule microarray binders of FAK, primary screen, biochemical, 635/667 nm fluorescence, BSA, DTT (AID 1130).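 Also: composite of spot emission at 667 nm and signal to noise over triplicate slides.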 To be noted: PTK2 binding, 635 nm fluorescence, higher = more signal.
Focal adhesion kinase 1 (Homo sapiens), sequence (Q05397 whole entry, looked up): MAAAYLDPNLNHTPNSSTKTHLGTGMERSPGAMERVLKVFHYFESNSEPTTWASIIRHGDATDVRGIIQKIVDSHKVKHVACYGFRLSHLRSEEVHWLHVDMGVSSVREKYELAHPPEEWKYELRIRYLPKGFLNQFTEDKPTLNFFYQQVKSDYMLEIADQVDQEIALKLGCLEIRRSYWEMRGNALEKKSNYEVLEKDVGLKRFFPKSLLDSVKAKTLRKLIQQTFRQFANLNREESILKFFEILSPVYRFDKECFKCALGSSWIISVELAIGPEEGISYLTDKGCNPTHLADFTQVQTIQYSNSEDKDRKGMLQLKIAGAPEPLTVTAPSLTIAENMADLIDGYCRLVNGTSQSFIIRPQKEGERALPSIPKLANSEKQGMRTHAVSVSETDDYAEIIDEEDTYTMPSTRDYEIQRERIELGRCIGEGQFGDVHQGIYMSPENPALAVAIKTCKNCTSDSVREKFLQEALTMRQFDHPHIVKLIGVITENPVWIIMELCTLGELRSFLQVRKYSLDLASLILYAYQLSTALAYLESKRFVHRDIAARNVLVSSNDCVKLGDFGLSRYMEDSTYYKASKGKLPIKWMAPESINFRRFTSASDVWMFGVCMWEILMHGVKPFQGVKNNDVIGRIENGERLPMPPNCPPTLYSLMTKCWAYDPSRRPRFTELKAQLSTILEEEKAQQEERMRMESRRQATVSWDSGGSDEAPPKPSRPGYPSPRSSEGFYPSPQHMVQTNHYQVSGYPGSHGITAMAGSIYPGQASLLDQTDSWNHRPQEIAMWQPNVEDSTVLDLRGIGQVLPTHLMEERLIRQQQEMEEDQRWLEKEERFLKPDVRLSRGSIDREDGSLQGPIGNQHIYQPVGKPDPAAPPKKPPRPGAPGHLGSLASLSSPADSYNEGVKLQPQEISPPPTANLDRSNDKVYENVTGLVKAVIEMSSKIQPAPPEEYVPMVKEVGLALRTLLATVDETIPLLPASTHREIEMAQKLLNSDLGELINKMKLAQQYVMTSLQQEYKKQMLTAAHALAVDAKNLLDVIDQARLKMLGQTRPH
For assay [4], the system named is Fibrinogen (Alexa647-labelled). As to the kind of experiment: fibrinogen binders on compound microarrays, profiling panel, artefact control for SMM control-protein annotation, biochemical, small-molecule microarray, 635/667 nm fluorescence (AID 1131).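 Also: z-score merges 667 nm fluorescence with per-spot signal-to-noise over triplicate slides.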 Particulars: fibrinogen-A647 binding fluorescence, higher = more signal.
Assay [5] has as its target Follistatin (Homo sapiens) (UniProt P19883). Nature of the assay: follistatin binders on small-molecule microarrays, primary screen, biochemical, small-molecule microarray, 635/667 nm fluorescence (AID 1132). Particulars: FST binding, 635 nm fluorescence, higher = more signal.
Assay [6] addresses Fibroblast growth factor 2 (Homo sapiens) (UniProt P09038). As to the kind of experiment: FGF2 binders on small-molecule microarrays, primary screen, biochemical, small-molecule microarray, 635/667 nm fluorescence (AID 1133). Particulars: small-molecule microarray binding, FGF2, fluorescence 635/667; higher = more signal.
A short description of assay [7]: mitochondrial membrane potential change in A549 cells, profiling panel, cell-based, JC-1 fluorescence, basal, 24 h, 100 nL (AID 1138).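 Also: A549 lung adenocarcinoma cells under basal conditions with no added stimulus; test concentration not given here.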 Particulars: higher = more signal.
The next assay relates to Lefty1. Nature of the assay: Lefty1 binders on small-molecule microarrays, primary screen, biochemical, small-molecule microarray, 635/667 nm fluorescence (AID 1139). Particulars: small-molecule microarray binding, fluorescence 635/667; higher = more signal.
Assay [8] deals with wheat germ agglutinin (Triticum aestivum), Alexa647-labelled. Nature of the assay: wheat germ agglutinin binders on compound microarrays, profiling panel, artefact control for SMM control-protein annotation, biochemical, small-molecule microarray, 635/667 nm fluorescence (AID 1140).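 Also: score merges 667 nm feature emission with signal to noise over triplicate slides.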 Particulars: WGA-A647 binding, 635 nm fluorescence, higher = more signal.
Assay [9] has as its target Luciferin 4-monooxygenase (Photinus pyralis) (UniProt P08659). Nature of the assay: firefly luciferase enzyme inhibitors, primary screen, biochemical, luminescence, purified enzyme, 2006 set (AID 1141).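 Also: cell-free assay with purified firefly luciferase at 100 ng per well in PBS; test concentration not given here.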 To be noted: SteadyGlo luminescence, 30 min, higher = more signal, called active from +8 up or from −8 down.
Assay [10] deals with Wnt5a (protein binding on small-molecule microarray). As to the kind of experiment: Wnt5a binders on small-molecule microarray, primary screen, biophysical, 635/667 nm fluorescence (AID 1142).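 Also: fluorescence read at 667 nm with signal to noise per printed feature.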 Particulars: 635 nm fluorescence, higher = more signal.
Assay [11] is described as follows: cell viability in Huh7 cells, primary screen, cytotoxicity control for HCV replication inhibitor project, CellTiter-Glo luminescence, basal, 48 h (AID 1143).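 Also: Huh7 hepatoma cells carrying a hepatitis C replication reporter with no stimulus; test concentration not given here.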 Particulars: Huh7 HCV replicon, higher = more signal, called active from +8 up or from −8 down.
The nature of assay [12]: P. aeruginosa biofilm formation inhibitors, primary screen, PAO1 strain, BacTiter-Glo luminescence, LB-PBS (AID 1144). Particulars: 12 h, higher = more signal.
Assay [13] can be described thus: CREB reporter modulators without forskolin, primary screen, cell-based, PC12, CRE-LacZ reporter, unstimulated (AID 1145). Particulars: no forskolin, luminescence, 4.5 h, higher = more signal, called active from +8 up or from −8 down.
Assay [14] in a line: CREB reporter modulators under forskolin, primary screen, cell-based, PC12, CRE-LacZ reporter, forskolin-stimulated (AID 1146).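 Also: PC12 cells with 6xCRE LacZ reporter stimulated by forskolin 10 µM; beta-galactosidase reporter signal reflecting CREB driven transcription.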 Particulars: luminescence, 4.5 h, higher = more signal, called active from +8 up or from −8 down.
Assay [15] deals with Streptavidin (Streptomyces avidinii) (UniProt P22629). As to the kind of experiment: streptavidin binders on small-molecule microarray, primary screen, artefact control for SMM compound annotation, biophysical, 635/667 nm fluorescence (AID 1147).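 Also: signal reflects streptavidin binding to arrayed compounds as a control protein.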 To be noted: streptavidin binding, higher = more signal.
Streptavidin (Streptomyces avidinii), sequence (P22629 whole entry, looked up): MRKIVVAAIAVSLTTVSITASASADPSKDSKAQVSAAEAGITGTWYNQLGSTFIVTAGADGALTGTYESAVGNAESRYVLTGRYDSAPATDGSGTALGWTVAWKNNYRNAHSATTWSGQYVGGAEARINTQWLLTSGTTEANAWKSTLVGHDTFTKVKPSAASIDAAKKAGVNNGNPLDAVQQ
The nature of assay [16]: small-molecule binders of probe aInhba, primary screen, biochemical, small-molecule microarray, 635/667 nm fluorescence (AID 1148).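 Also: score merges 667nm spot fluorescence with signal-to-noise for antibody binding to printed compounds.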 Particulars: higher = more signal.
The target in assay [17] is Torsin-1A (Homo sapiens) (UniProt O14656). Nature of the assay: torsin A binders from cell lysate, primary screen, small-molecule microarray, wild-type, 635/667 nm (AID 1149). To be noted: COS7 hTOR1A-WT lysate, 635 nm fluorescence, higher = more signal.
Torsin-1A (Homo sapiens), sequence (O14656 whole entry, looked up): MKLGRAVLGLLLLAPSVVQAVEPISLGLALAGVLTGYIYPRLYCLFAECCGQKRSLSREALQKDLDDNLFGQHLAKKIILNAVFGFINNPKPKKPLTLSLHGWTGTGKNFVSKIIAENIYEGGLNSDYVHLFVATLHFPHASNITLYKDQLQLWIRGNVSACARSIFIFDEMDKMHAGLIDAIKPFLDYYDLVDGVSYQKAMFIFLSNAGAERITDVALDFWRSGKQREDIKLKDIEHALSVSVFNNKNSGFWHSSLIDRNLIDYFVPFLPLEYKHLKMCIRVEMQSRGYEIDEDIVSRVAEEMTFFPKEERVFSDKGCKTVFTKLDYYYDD
The target is the same in assay [18]. As to the kind of experiment: small-molecule binders of mutant TOR1A in lysate, primary screen, cell lysate, small-molecule microarray, COS7 lysate, 635/667 nm fluorescence (AID 1150).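 Also: score pools 667 nm emission and signal to noise measuring lysate protein binding.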 Particulars: COS7 hTOR1A mutant lysate, 635 nm fluorescence, higher = more signal.
Assay [19] relates to Sonic hedgehog protein (Shh). Nature of the assay: small-molecule binders of Shh protein, primary screen, biochemical, small-molecule microarray, 635/667 nm fluorescence (AID 1151).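 Also: Shh protein binding to compounds spotted on small-molecule microarray slides; score combines spot fluorescence intensity with signal-to-noise across triplicate slides.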 Particulars: small-molecule microarray binding, 635 nm fluorescence; higher = more signal.

Luciferin 4-monooxygenase (Photinus pyralis), sequence (P08659 whole entry, looked up): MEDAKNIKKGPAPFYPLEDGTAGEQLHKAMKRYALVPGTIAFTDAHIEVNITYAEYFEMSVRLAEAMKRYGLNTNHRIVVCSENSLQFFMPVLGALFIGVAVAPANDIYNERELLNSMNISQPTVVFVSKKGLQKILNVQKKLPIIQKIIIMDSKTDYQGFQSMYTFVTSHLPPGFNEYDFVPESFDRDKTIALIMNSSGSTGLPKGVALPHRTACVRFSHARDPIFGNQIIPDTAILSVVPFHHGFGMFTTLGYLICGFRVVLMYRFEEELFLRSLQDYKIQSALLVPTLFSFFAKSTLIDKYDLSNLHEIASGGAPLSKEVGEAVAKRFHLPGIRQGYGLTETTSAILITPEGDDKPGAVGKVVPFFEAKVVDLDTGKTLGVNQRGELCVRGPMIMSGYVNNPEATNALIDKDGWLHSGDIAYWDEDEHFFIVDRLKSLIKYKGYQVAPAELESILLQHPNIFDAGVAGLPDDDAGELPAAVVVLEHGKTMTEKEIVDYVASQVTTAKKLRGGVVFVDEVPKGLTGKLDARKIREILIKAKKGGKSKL
Follistatin (Homo sapiens), sequence (P19883 whole entry, looked up): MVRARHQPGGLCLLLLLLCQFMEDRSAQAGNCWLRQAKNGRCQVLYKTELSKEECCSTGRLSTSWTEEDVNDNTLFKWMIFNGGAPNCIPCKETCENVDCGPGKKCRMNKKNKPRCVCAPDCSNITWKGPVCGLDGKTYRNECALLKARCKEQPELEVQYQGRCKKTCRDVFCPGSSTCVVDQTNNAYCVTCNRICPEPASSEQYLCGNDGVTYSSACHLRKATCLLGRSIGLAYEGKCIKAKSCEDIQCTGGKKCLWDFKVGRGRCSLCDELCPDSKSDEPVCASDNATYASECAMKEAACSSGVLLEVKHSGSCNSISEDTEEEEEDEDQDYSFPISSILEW
Fibroblast growth factor 2 (Homo sapiens), sequence (P09038 whole entry, looked up): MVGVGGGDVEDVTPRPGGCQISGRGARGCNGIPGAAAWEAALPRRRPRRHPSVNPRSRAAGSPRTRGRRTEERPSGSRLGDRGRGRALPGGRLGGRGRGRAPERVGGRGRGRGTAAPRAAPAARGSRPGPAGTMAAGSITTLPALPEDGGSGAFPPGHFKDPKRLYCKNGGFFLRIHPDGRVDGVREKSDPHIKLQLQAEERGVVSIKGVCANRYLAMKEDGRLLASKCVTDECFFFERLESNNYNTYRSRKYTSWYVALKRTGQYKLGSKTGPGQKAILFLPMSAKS

As to `O=C(CS)NCCCCCCNC(=O)[C@H]1C[C@H]2C(=O)N3CCC[C@H]3C(=O)N2[C@H]1c1ccc(O)cc1`, the composite z-score in assay [1] came to 1.81; in assay [2], 0.828; in assay [3] it was 0.163; in assay [4], 0.702; in assay [5], 1.37; in assay [6] it was 1.34. For the same compound, the composite z-score in the assay with Lefty1 is 1.16; in assay [8] it was 0.681; in assay [10], -0.161; in assay [15], -0.322; in assay [16], -0.05; with Torsin-1A (Homo sapiens) [17], 0.624. Besides, the composite z-score with Torsin-1A (Homo sapiens) [18] turned out to be 0.947; in [19] it was 1.8. In addition, the z-score was -0.708 in assay [7]; 0.102 (inactive) in [9]; -0.514 (inactive) in assay [11]; -0.256 (inactive) in assay [12]; 0.675 (inactive) in [13]; 0.465 (inactive) in [14].

Consider `C=C(CCCC)C(=O)CC[C@H](OC(=O)c1ccccc1-c1ccccc1C(=O)O)c1ccc(CO)o1`, for which the composite z-score was 1.22 in [1]; 1.22 in assay [2]; -0.116 in assay [3]; 0.954 in assay [4]; 1.1 in assay [5]; 0.905 in assay [6]. Further, the composite z-score in the assay on Lefty1 stood at 1.57; in [8], 1.14; in [10] it was 0.123; in assay [15] it was 1.5; in assay [16], 0.0154; with Torsin-1A (Homo sapiens) [17] it was 0.472. Further, the values for the composite z-score (in the assay with Torsin-1A (Homo sapiens) [18]; in assay [19]) were 0.622 and 1.99, respectively. The z-score was -0.541 in assay [7]; -1.96 (inactive) in assay [9]; 0.0343 (inactive) in assay [11]; -0.976 (inactive) in [12]; -0.177 (inactive) in assay [13]; -0.56 (inactive) in assay [14].

As for `C=CCC(OC(C)=O)[C@@H]1[C@@H](N(Cc2cc3ccccc3o2)C(=O)c2cccc3ccccc23)c2cc(OCCCO)ccc2N1C(=O)Cc1ccc2ccccc2c1` (stereo not given in full), the composite z-score is 0.166 in assay [1]; -0.273 in assay [2]; -0.0768 in [3]; 0.571 in assay [4]; 0.416 in assay [5]; 0.439 in assay [6]. For the same compound, the composite z-score in the assay with Lefty1 is -0.0817; in assay [8] it was -0.157; in [10] it was 0.0744; in assay [15] it was 0.435; in [16], -0.0589; with Torsin-1A (Homo sapiens) [17] it was -0.213. Moreover, the composite z-score with Torsin-1A (Homo sapiens) [18] is -0.146; in assay [19], 0.191. In addition, the z-score in assay [7] was -0.274; in assay [9] it was 0.209 (inactive); in assay [11] it was -1.62 (inactive); in assay [12], 0.303 (inactive); in assay [13], 0.992 (inactive); in [14], -0.333 (inactive).

Consider `NC(=O)[C@]1(Cc2ccccc2)N=C(c2ccc(OCCCO)cc2)O[C@@H]1c1ccccc1`, for which the composite z-score in assay [1] was 1.15; in [2] it was 1.12; in assay [3] it was 0.246; in [4] it was 0.977; in assay [5], 0.368; in [6], -0.555. In addition, the composite z-score in the assay with Lefty1 is -0.524; in assay [8] it was 1.05; in [10], 0.0788; in assay [15], 0.452; in assay [16] it was 0.0872; with Torsin-1A (Homo sapiens) [17] it was -0.783. Besides, the composite z-score in the assay with Torsin-1A (Homo sapiens) [18] is -0.0179; in assay [19], -0.955. The z-score is -1.04 in assay [7]; -0.354 (inactive) in assay [9]; -2.3 (inactive) in assay [11]; -0.783 (inactive) in assay [12]; 5.59 (inactive) in [13]; 1.49 (inactive) in assay [14].

For `CN1C(=O)C2C=CC(C(O)C=Cc3ccc([N+](=O)[O-])cc3)N(N3CCCCC3)C2C1=O` (stereo not given), the composite z-score in [1] is 1.25; in [2] it was 1.2; in assay [3] it was 0.518; in assay [4], 0.966; in assay [5], 1.4; in [6], 0.544. Moreover, the composite z-score in the assay with Lefty1 came out at 0.393; in [8], 1.28; in assay [10], 1.32; in assay [15], 2.09; in assay [16], 1.22; with Torsin-1A (Homo sapiens) [17], 0.704. The composite z-score was 0.451 with Torsin-1A (Homo sapiens) [18] and 0.909 in [19]. Moreover, the z-score in [7] is 0.39; in assay [9], -1.79 (inactive); in [11], 0.795 (inactive); in assay [12], 0.287 (inactive); in assay [13], -0.519 (inactive); in assay [14] it was 0.855 (inactive).
